Source: PubChem BioAssay (National Center for Advancing Translational Sciences (NCATS))
Compounds with a hit are over-represented: about 7% of the library has one in this group of screens.
PI5P4Ka inh: blocks human PI5P4K alpha kinase activity | max response, % | AID 652105 | PI5P4Kalpha enzyme, ADP-Glo luminescence, 60 min; active compounds read low | hit rate 1.2% among 330,000; active means max response of -50% or lower; inconclusive means between -30% and -50%; inactive means -30% or higher; further: value at the top dose of about 77 µM; on the % scale 0 is the no-effect control and ±100 the full control effect
Target sequence (P48426 whole entry, looked up): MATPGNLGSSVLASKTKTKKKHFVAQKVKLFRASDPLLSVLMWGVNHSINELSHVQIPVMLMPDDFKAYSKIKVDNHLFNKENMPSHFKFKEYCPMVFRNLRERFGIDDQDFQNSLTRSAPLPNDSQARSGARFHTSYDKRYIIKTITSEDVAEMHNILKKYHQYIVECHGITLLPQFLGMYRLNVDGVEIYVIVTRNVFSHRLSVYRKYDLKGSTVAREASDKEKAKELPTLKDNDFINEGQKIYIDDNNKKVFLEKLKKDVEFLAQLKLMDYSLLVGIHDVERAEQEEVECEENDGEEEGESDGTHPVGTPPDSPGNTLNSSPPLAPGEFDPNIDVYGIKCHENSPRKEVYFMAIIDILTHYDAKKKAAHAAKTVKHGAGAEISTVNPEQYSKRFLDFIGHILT
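Enzyme plus substrate dispensed, test compounds pinned in, then ATP (5 microM final) added. After 60 min at RT, ADP-Glo reagent 1 for 45 min and reagent 2 for 30 min preceded luminescence imaging.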
HP1b binding inh: HP1-beta chromodomain-methylated histone interaction inhibition | P83916 | AlphaScreen HP1-beta / biotin-H3K9me3 peptide binding | Potency, µM (highest dose often 114 µM), inactives show top-dose activity change, negative = inhibition, usual class: inhibitors | hit rate 0.56% among 390,000 | AID 540317; further: potency means the concentration at half of the fitted maximal effect; nearly all actives have a fitted effect of over 70% in size
Target sequence (P83916 whole entry, looked up): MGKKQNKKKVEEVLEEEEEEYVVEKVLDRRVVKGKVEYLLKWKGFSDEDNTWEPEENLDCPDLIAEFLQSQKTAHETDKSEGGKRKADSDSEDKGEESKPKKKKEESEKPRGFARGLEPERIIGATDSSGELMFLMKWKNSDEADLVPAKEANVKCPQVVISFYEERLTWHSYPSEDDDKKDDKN
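AlphaScreen: HP1-beta (50 nM) preformed 30 min with biotin-H3(1-18)K9me3 peptide (50 nM) in PBS pH 7.4, 0.01% Tween-20. Compound added for 30 min at RT, then streptavidin donor/nickel chelate acceptor beads (10 ug/mL) for 30 min.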
JMJD2A Tudor inh: blocks the human JMJD2A Tudor domain. O75164. hit rate 4.4% among 390,000. AlphaScreen JMJD2A-Tudor / H3K4me3 peptide binding. Potency, µM (highest dose often 114 µM), for inactives: top-dose activity change, negative = inhibition, hits mostly inhibitors; further: potency means the concentration at half of the fitted maximal effect; on the % scale 0 is the no-effect control and ±100 the full control effect; nearly all actives have a fitted effect of over 50% in size
BAZ2B inh: BAZ2B (human) inhibition; AID 504333; AlphaScreen BAZ2B-H3K14Ac peptide displacement; Q9UIF8; Potency, µM (doses to about 114 µM), without a hit: top-dose activity change, negative = inhibition, hits mostly inhibitors; hit rate 4.4% among 360,000; further: potency means the concentration at half of the fitted maximal effect; on the % scale 0 is the no-effect control and ±100 the full control effect; nearly all actives have a fitted effect of over 60% in size
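AlphaScreen displacement of biotin-H3(5-23)K14Ac peptide (50 nM final) from BAZ2B (50 nM final) in PBS pH 7.4, 0.01% Tween-20; complex preformed 30 min RT, then compounds (top 110 uM) 30 min RT, beads 20 min dark.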
PLK1 PBD block: PLK1 (human) polo-box domain binding inhibition; P53350; Plk1 PBD binding of FITC phosphopeptide, fluorescence polarization; Potency, µM, for the others: max response, negative = inhibition, hits mostly inhibitors; hit rate 2.8% among 360,000; AID 720504; further: potency means the concentration at half of the fitted maximal effect; series mostly up to about 57 µM; on the % scale 0 is the no-effect control and ±100 the full control effect; nearly all actives have a fitted effect of over 65% in size
GCN5L2 inh-1: inhibitors of human GCN5L2 histone acetyltransferase | Q92830 | GCN5L2 HAT assay, ThioGlo1 CoA-SH fluorescence | Potency, µM (top dose mostly 58.9 µM), for the others: top-dose activity change, negative = inhibition, hits mostly inhibitors | hit rate 0.21% among 390,000 | AID 504327; further: potency means the concentration at half of the fitted maximal effect; on the % scale 0 is the no-effect control and ±100 the full control effect
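Fluorescence readout, Ex340nm/Em540nm: ThioGlo1 (50uM final) reacts with free CoA thiol released as 20nM GCN5L2 acetylates H3(1-25) peptide (75uM) using acetyl-CoA (70uM). Compound and enzyme sat 15 min beforehand; 20 min room-temperature reaction.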
GCN5L2 inh-2: human KAT2A HAT inhibition, hit confirmation | shares compounds with GCN5L2 inh-1 | GCN5L2 HAT, ThioGlo1 CoA fluorescence, 20 min | Potency, µM, actives largely listed as inhibitors | hit rate 70% among 140 | AID 588347
Active calls of the source: *; [ ] = remark or other dose. Unless noted, the call rests on the fitted dose curve; in most records, active means well fitted curve in the direction sought with a large enough effect; inconclusive means small, poorly fitted or top-dose-only effect, or another doubt; inactive means no such curve, though single readings can be large; an effect the other way counts as inactive or inconclusive.

For Cc1cc2nc(-c3ccc[nH]c3=O)[nH]c2cc1C the results were PI5P4Ka inh -20, HP1b binding inh 34%, JMJD2A Tudor inh -6%, BAZ2B inh -22%, PLK1 PBD block -9%, GCN5L2 inh-1 28µM* and GCN5L2 inh-2 36*.
Screening N#Cc1nc(COc2ccccc2F)oc1NCCc1ccccc1 returned PI5P4Ka inh 0, HP1b binding inh -27%, JMJD2A Tudor inh inconclusive, BAZ2B inh inconclusive, PLK1 PBD block -5% and GCN5L2 inh-1 -23%.
For COc1cc(OC)cc(C(=O)NCCNC(=O)c2ccccc2)c1 the results were PI5P4Ka inh 0, HP1b binding inh 26%, JMJD2A Tudor inh 2%[57.1 µM], BAZ2B inh -22%, PLK1 PBD block -17% and GCN5L2 inh-1 1%.
For CCc1ccc(S(=O)(=O)/N=C2/C=C(Sc3ncn[nH]3)C(=O)c3ccccc32)cc1 the results were PI5P4Ka inh -94*, HP1b binding inh inconclusive, JMJD2A Tudor inh 4µM*, BAZ2B inh 45µM*, PLK1 PBD block 1.5µM*, GCN5L2 inh-1 32µM* and GCN5L2 inh-2 4.6*.
For CC1=C(C(=O)OC(C)C)C(c2cccs2)N2C(=O)CCSC2=N1 (centres undefined) the results were HP1b binding inh 4%, JMJD2A Tudor inh -23%, BAZ2B inh -19%, PLK1 PBD block -11% and GCN5L2 inh-1 3%.
Screening O=C(c1ccccc1NS(=O)(=O)c1cccc2cccnc12)N1CCOCC1 returned PI5P4Ka inh 0, HP1b binding inh 11%, JMJD2A Tudor inh -8%, BAZ2B inh -33%, PLK1 PBD block -10% and GCN5L2 inh-1 -8%.
CCOc1ccc(-c2nn(-c3ccccc3)cc2/C=C2\SC(=S)N(Cc3ccco3)C2=O)cc1 was read as PI5P4Ka inh 5, HP1b binding inh -2%, JMJD2A Tudor inh inconclusive, BAZ2B inh -9%, PLK1 PBD block -18% and GCN5L2 inh-1 -4%.
`COc1cccc(OCc2nc3ccccc3n2C)c1` gave HP1b binding inh 36%, JMJD2A Tudor inh 7%, BAZ2B inh -1% and GCN5L2 inh-1 -2%.
For Cc1ccc(C(=O)NC2CC(C)(C)NC(C)(C)C2)cc1S(=O)(=O)N1CCOCC1 the results were PI5P4Ka inh -8, HP1b binding inh 11%, JMJD2A Tudor inh -6% and PLK1 PBD block -7%.
COc1cccc(CNC(=O)CCCN2C(=O)C(c3ccccc3)Oc3cccnc32)c1OC (centres undefined) was read as PI5P4Ka inh 9, HP1b binding inh 21%, JMJD2A Tudor inh -6%, BAZ2B inh -14%, PLK1 PBD block -6% and GCN5L2 inh-1 -4%.
Screening COc1ccc(-c2nn(-c3ccccc3)cc2/C=N/NC(=O)c2ccc(Br)o2)cc1 returned PI5P4Ka inh 5, HP1b binding inh inconclusive, JMJD2A Tudor inh 5%[11.4 µM], BAZ2B inh -9%, PLK1 PBD block inconclusive, GCN5L2 inh-1 25µM* and GCN5L2 inh-2 9.1*.
For Nc1ccc2nn(-c3cccc4ccccc34)nc2c1 the results were PI5P4Ka inh 4, HP1b binding inh -35%, JMJD2A Tudor inh -14%[57.1 µM], BAZ2B inh inconclusive, PLK1 PBD block -14%, GCN5L2 inh-1 inconclusive and GCN5L2 inh-2 23*.
COc1ccc(OC)c(/C=C/C(=O)Nc2cccc(S(=O)(=O)NC3=NCCCCC3)c2)c1 was read as PI5P4Ka inh -5, HP1b binding inh 60%, JMJD2A Tudor inh 15%, BAZ2B inh -3%, PLK1 PBD block 4%, GCN5L2 inh-1 32µM* and GCN5L2 inh-2 32*.
Screening Clc1ccc(-c2csc(-c3nc(-c4ccc(Br)s4)cs3)n2)cc1 returned HP1b binding inh 26%, JMJD2A Tudor inh -3%, BAZ2B inh 7% and GCN5L2 inh-1 3%.
Screening COc1cc(C(c2c(C)[nH][nH]c2=O)c2c(C)[nH][nH]c2=O)ccc1OC(C)C returned PI5P4Ka inh -2, HP1b binding inh 37%, JMJD2A Tudor inh -6%, BAZ2B inh inconclusive, PLK1 PBD block inconclusive and GCN5L2 inh-1 4%.
For O=C(O)CSc1cc(C(=O)c2ccccc2O)cn2c(=O)c3c(-c4ccccc4)csc3nc12 the results were PI5P4Ka inh -53*, HP1b binding inh -14%[57 µM], JMJD2A Tudor inh 56µM*, PLK1 PBD block inconclusive, GCN5L2 inh-1 25µM* and GCN5L2 inh-2 26*.
CC(C)(C)c1ccc(OCC(=O)Nc2ccc(C(=O)Nc3ccccc3C(=O)O)cc2)cc1 was read as PI5P4Ka inh inconclusive, HP1b binding inh -1%, JMJD2A Tudor inh -25%, BAZ2B inh inconclusive, PLK1 PBD block inconclusive, GCN5L2 inh-1 32µM* and GCN5L2 inh-2 23*.
`O=C(O)CCc1nn2cc(-c3ccccc3)nc2[nH]c1=O` gave PI5P4Ka inh -12, HP1b binding inh 38%, JMJD2A Tudor inh -12%, BAZ2B inh 7%, PLK1 PBD block 0%, GCN5L2 inh-1 inconclusive and GCN5L2 inh-2 32*.
Screening CC(C)CCN1C(=O)c2ccc(C(=O)Nc3ccc(Br)cc3C(=O)O)cc2C1=O returned PI5P4Ka inh inconclusive, HP1b binding inh 4%, JMJD2A Tudor inh 56µM*, BAZ2B inh 45µM*, PLK1 PBD block inconclusive, GCN5L2 inh-1 35µM* and GCN5L2 inh-2 20*.
`CN(CC(=O)Nc1cccc(F)c1)CC(=O)N(C)c1c(N)n(Cc2ccccc2)c(=O)[nH]c1=O` gave PI5P4Ka inh -3, HP1b binding inh 37%, JMJD2A Tudor inh -5%, PLK1 PBD block -4% and GCN5L2 inh-1 -7%.
Screening O=C(O)CCn1cc(C(=O)O)c(-c2ccccc2)n1 returned PI5P4Ka inh 3, HP1b binding inh 43%, JMJD2A Tudor inh -15%, BAZ2B inh -8%, PLK1 PBD block -11% and GCN5L2 inh-1 -12%.
For O=C(Nc1ccc(Cl)cc1Cl)c1ccc2c(c1)OCCO2 the results were PI5P4Ka inh 18, HP1b binding inh 35%, JMJD2A Tudor inh 29%, BAZ2B inh 16%, PLK1 PBD block 3% and GCN5L2 inh-1 -3%.
CSc1ccc(/C=N/Nc2cccc(C(=O)O)c2)cc1 was read as PI5P4Ka inh -99*, HP1b binding inh 10µM*, JMJD2A Tudor inh 4µM*, BAZ2B inh 8.9µM*, PLK1 PBD block 12µM*, GCN5L2 inh-1 inconclusive and GCN5L2 inh-2 inconclusive.
For CCOc1ccccc1NC(=O)c1c(NCc2cccs2)sc2c1CCCCC2 the results were HP1b binding inh 0%, JMJD2A Tudor inh -23%, BAZ2B inh -3% and GCN5L2 inh-1 -5%.
CCN(CC)c1ccc2cc(NC(=O)CCC(=O)O)c(=O)oc2c1 was read as HP1b binding inh 40%, JMJD2A Tudor inh 0%, BAZ2B inh 5%, PLK1 PBD block inconclusive, GCN5L2 inh-1 20µM* and GCN5L2 inh-2 32*.
